Structures are written as SMILES. Screen size: about 360,000 compounds; about 240 (0.067%) were called active. This excerpt belongs to a sample that is enriched for actives. A number with no mark means an inactive call. No stated cut-off is given here; in the data, active means activation above about 50%; inconclusive means mostly about 30% to 49%; inactive means weaker than that.

The nature of this experiment: qHTS of IL-2 Activators. Further: 0% is about no effect. Conditions: IL-2 activation reporter assay, cell-based qHTS; active compounds read high; in transgenic mouse T cells; stimulated with anti-CD3/CD4/CD28 beads. An excerpt:
The adaptive immune response against any infectious agent begins with the activation of an antigen specific T cell. This relatively rare and inert ("naive") T cell undergoes a massive proliferative expansion and differentiation process to generate sufficient number of potent pathogen-specific effector T cells. The effector T cells fight the infection by making cytokines and helping other cells to become fully armed as well. If any naive T cell has antigen receptors (TCRs) that can be activated by self peptides, then a variety of regulatory mechanisms kick in to prevent this cell from performing to its full potential. These processes collectively constitute the phenomenon of immunological tolerance and their failure leads to autoimmunity. One arm of tolerance involves generation of biochemical negative feedback downstream of the TCR (tuning). This is especially relevant to self antigens present in the body over long periods of time (chronic), which form the bulk of our proteome. The negative feedback serves to tune the TCR signaling, such that the ambient antigenic stimulation is nullified intracellularly. Unfortunately, this critical machinery serves as a target for chronic viral, bacterial and parasitic infections (as well as tumors), which can evade a robust immune response, simply by allowing T cells to tune down their signaling to pathogen or malignancy derived antigens. As such, disrupting the tuning in such cases would allow the tolerant T cell to function again and deliver a robust effector response.
If a therapeutic can restore responsiveness to the tuned down T cell, even for a short time, they could combat the pathogen without any additional immunization. To that end, we have developed a sensitive HTS T cell based assay based on IL-2. This assay will be screened against the Molecular Libraries Small Molecule Repository (MLSMR) to find small molecules that could elicit this response.
NIH Chemical Genomics Center [NCGC]
NIH Molecular Libraries Probe Centers Network [MLPCN]
Assay Submitter (PI): Ron Schwartz, NIAID
4 microL (750 cells/well) of unstimulated transgenic mouse T cells (columns 1-3,5-48) are dispensed into Aurora LoBase, black clear-bottom 1536-well assay plates; column 4 receives an identical concentration of transgenic memory T cells as a non-tolerant control. Compounds are then transferred via Kalypsys pin tool equipped with 1536-pin array (10 nL slotted pins, V&P Scientific, San Diego, CA). Following addition of compound and a 60 minute incubation, 1 microL of bead stimulation solution ((0.04 micron Fluospheres (Life technologies, CA) coated with 10ug/ml each anti-CD3 and anti-CD4 (clones 2C11 and GK1.5, BD Biosciences, CA) and mixed with 1ug/ml anti-CD28 (clone PV-1, BD biosciences, CA)). columns 2-48) is added to stimulate the IL-2 response pathway; media is instead added to column 1 as an unstimulated control, while PMA/ionomycin (Sigma Aldrich, MO) is added to column 3 as a control for IL-2 tolerance bypass. The plates are then incubated at 37 degrees C for 18 hours. EGFP and DsRed signal are then detected using an Acumen eX3 Explorer fluorescent plate cytometer. All cells are dispensed in cell media containing EHAA (Quality Biologicals, MD), RPMI (Quality Biologicals, MD), Glutamine (Life Technologies, CA), Penicillin/Streptomycin (Quality Biologicals, MD), 2-ME (Sigma Aldrich, MO) and 10% FBS (Gemini Bioproducts, CA) .
(qHTS replaces the single test concentration by a dilution series.)
For the compound `O=S(=O)(NCc1ccccc1Br)c1ccccc1Br`, the activation is 0.131%.
The result for `O=C(Nc1ccc(F)c(Cl)c1)C1CCN(S(=O)(=O)c2cccnc2)CC1` reads -4.67%; that for `CC(C)(C)C(=O)NNC(=O)c1ccc(Oc2cc(Cl)cc(Cl)c2)o1`, 0.282%; that for `CC(=O)Nc1ccc(NC(=O)CS(=O)(=O)c2cn(CC(=O)N3CCCCC3)c3ccccc23)cc1`, 2.22%.
The result for `COC(C[C@@H](O)C[C@H](O)[C@H](C)OCc1ccccc1)OC` reads 2.56%; that for `COc1ccc(N2CCN(C3CCCCC3NS(=O)(=O)c3ccccc3)CC2)cc1` (configuration not stated), -5.42%; that for `CN1CCN(c2ccc3c(c2)OC[C@H](Cc2ccccc2)NS3(=O)=O)CC1`, 1.2%.
In the case of `CCCn1c(C(Cc2ccccc2)NC(=O)COC)nc2ccccc21` (configuration not stated) it was 0.549%; in that of `O=C(CSc1nc(Nc2ccccc2)nc(N2CCOCC2)n1)Nc1cc(Cl)ccc1O`, -3.68%; in that of `CC(C)CN1C(=O)CN(S(C)(=O)=O)CC1(C)C(=O)NCc1ccccc1` (configuration not stated), -0.324%.
In the case of `COc1ccc(N2CCN(C(=O)CCSCc3ccccc3F)CC2)cc1`, the activation was 1.14%.
Turning to `CC(=O)NC12CC3CC(C1)CC(C(=O)N1CCN(C(=O)c4ccco4)CC1)(C3)C2`, the activation was 2.63%.
Take `Cc1ccc(S(=O)(=O)CC(=O)Nc2sc(C)c(C)c2C(N)=O)cc1`: the activation was 0.0351%.
As to `COc1cccc(C(NC(C)=O)c2nc(-c3ccccc3OC)cs2)c1` (configuration not stated), the activation is 0.438%.
For `O=C(NCc1ccccc1Cl)c1csc([C@@H]2O[C@H](CO)[C@@H](O)[C@H]2O)n1`, the activation was 0.0054%.
In the case of `Nc1nc(-c2sc3nc4c(cc3c2N)CCCC4)nc(N2CCOCC2)n1`, the activation was -1.7%.
On to `Cc1nn(CCOc2ccc(Br)cc2)c(C)c1[N+](=O)[O-]`, for which the activation is -2.36%.
In the case of `CCOC(=O)C1CCCN(S(=O)(=O)c2ccc3c(c2)C(C)(C)C(=O)N3C)C1` (configuration not stated), the activation was -2.21%.
`CN(c1ccccc1)c1nc(N)c([N+](=O)[O-])c(NCc2ccco2)n1`: the activation is 2.01%.
In the case of `CC1(Oc2ccc(Cl)cc2)CCN(Cc2csc3ccccc23)C1` (configuration not stated) it was 0.192%; in that of `Cc1c2cn[nH]c(=O)c2c(C)n1Cc1ccc(F)cc1`, -0.791%.
In the case of `CCOc1ccc(Nc2nc(Cc3nnc(SCC(=O)c4ccc(C)cc4)o3)cs2)cc1` it was -0.186%; in that of `O=C(CCN1C(=O)c2ccccc2C1=O)NNC(=O)c1ccc(Cl)cc1Cl`, 0.499%.
Regarding `COc1ccc(CNC(=O)CN2C(=O)NC3(CCCc4sccc43)C2=O)cc1` (configuration not stated), the activation is 1.66%.
As to `CC1=C[C@H]2Cc3cc(C)cc(C)c3S(=O)(=O)[C@@H]2C=C1`, the activation is 0.251%.
Consider `CN1CCN(C2Cc3ccc(Cl)cc3Sc3ccc(F)cc32)CC1` (configuration not stated), for which the activation was -2.1%.
As for `CCOC(=O)N1CCN(C(=O)c2ccccc2SCC(=O)NCC2CCCCC2)CC1`, the activation was -1.16%.

For the origin of these results see PubChem BioAssay AID652025 (National Center for Advancing Translational Sciences (NCATS), 2013).
